Read-out in assay [1]: Monocyte Chemoattractant Protein-1 (MCP1), CCL2 (gene 6347)
Description: BSK_LPS_MCP1: BioMAP Diversity Plus: LPS Assay for Monocyte Chemoattractant Protein-1 (MCP1) Biomarker Activity (AID 2283081).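 On AC50: secreted MCP-1 protein quantified by ELISA in culture supernatant.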 The note with it: primary human HUVEC with PBMC; actives raise or lower the signal. A digest of the protocol: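 Human umbilical vein endothelial cells co-cultured with PBMC, LPS-stimulated; secreted MCP-1 measured by ELISA 24 h after compound addition. Bidirectional curve fitting against DMSO baseline; SRB total-protein staining in parallel cultures for cytotoxicity.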

Assay [2] is described as follows: BSK_LPS_PGE2: BioMAP Diversity Plus: LPS Assay for Prostaglandin E2 (PGE2) Biomarker Activity (AID 2283082). To be noted: primary human HUVEC with PBMC; actives raise or lower the signal. A digest of the protocol:
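Compounds were added to the LPS co-culture of endothelium and PBMC, and PGE2 was measured by ELISA after 24 h. Responses in either direction were fitted with DMSO as baseline.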

Read-out in assay [3]: Tissue Factor, F3 (gene 2152)
Description: BSK_LPS_TissueFactor: BioMAP Diversity Plus: LPS Assay for Tissue Factor Biomarker Activity (AID 2283084). The note with it: primary human HUVEC with PBMC; actives raise or lower the signal. A digest of the protocol:
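Human umbilical vein endothelial cells co-cultured with PBMC were dosed with compound. Cell-surface CD142 was measured by ELISA 24 h later. Activity was fitted bidirectionally against DMSO, with SRB total-protein staining in parallel cultures for cytotoxicity.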

Read-out in assay [4]: Tumor necrosis factor (Homo sapiens) (UniProt P01375)
Description: BSK_LPS_TNFa: BioMAP Diversity Plus: LPS Assay for Tumour Necrosis Factor alpha (TNFa) Biomarker Activity (AID 2283085).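 On AC50: TNFa protein level quantified by ELISA in the co-culture.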 The note with it: primary human HUVEC with PBMC; actives raise or lower the signal. A digest of the protocol:
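Cells (umbilical vein endothelium plus peripheral blood mononuclear cells) were dosed with chemical, incubated 24 h, then TNFa was quantified by ELISA; values derive from bidirectional fitting with DMSO as baseline.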

Read-out in assay [5]: Vascular cell adhesion molecule 1 (VCAM1), VCAM1 (gene 7412)
Put plainly: BSK_LPS_VCAM1: BioMAP Diversity Plus: LPS Assay for Vascular cell adhesion molecule 1 (VCAM1) Biomarker Activity (AID 2283086). The note with it: primary human HUVEC with PBMC; actives raise or lower the signal. A digest of the protocol:
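Cells are dosed in an LPS-stimulated endothelial/mononuclear co-culture and, after 24 h, VCAM-1 is quantified by ELISA. Activity in either direction is fitted relative to the DMSO negative control.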

Read-out in assay [6]: CD38, CD38 (gene 952)
Description: BSK_SAg_CD38: BioMAP Diversity Plus: SAg Assay for CD38 Biomarker Activity (AID 2283087). The note with it: primary human HUVEC with PBMC; actives raise or lower the signal. A digest of the protocol:
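CD38 quantified by ELISA (fluorescence) in a superantigen-activated endothelial cell–PBMC co-culture at 24 h post-dose. Activity fitted in both directions relative to DMSO; parallel SRB and Alamar Blue cytotoxicity read-outs.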

Read-out in assay [7]: CD40, CD40 (gene 958)
Description: BSK_SAg_CD40: BioMAP Diversity Plus: SAg Assay for CD40 Biomarker Activity (AID 2283088). To be noted: primary human HUVEC with PBMC; actives raise or lower the signal. A digest of the protocol:
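HUVEC plus PBMC co-culture, superantigen-activated, with CD40 read by ELISA 24 h after dosing. Curves fitted in both directions against DMSO. Overt cytotoxicity checked by parallel SRB total-protein staining.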

Read-out in assay [8]: CD69, CD69 (gene 969)
Description: BSK_SAg_CD69: BioMAP Diversity Plus: SAg Assay for CD69 Biomarker Activity (AID 2283089).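 On AC50: cell surface CD69 protein quantified by ELISA with fluorescence detection.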 To be noted: primary human HUVEC with PBMC; actives raise or lower the signal. A digest of the protocol: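 Primary human vascular co-culture (umbilical vein endothelium with peripheral blood mononuclear cells) exposed to test chemical for 24 h. CD69 levels quantified by fluorescence ELISA; DMSO served as negative control for bidirectional fitting.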

Read-out in assay [9]: Monocyte Chemoattractant Protein-1 (MCP1), CCL2 (gene 6347)
Put plainly: BSK_SAg_MCP1: BioMAP Diversity Plus: SAg Assay for Monocyte Chemoattractant Protein-1 (MCP1) Biomarker Activity (AID 2283090). The note with it: primary human HUVEC with PBMC; actives raise or lower the signal. A digest of the protocol: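 Values derive from bidirectional fitting of ELISA-measured MCP1 against DMSO controls. Readings were taken 24 h after dosing human vascular endothelial cells co-cultured with peripheral blood mononuclear cells under superantigen stimulation.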

Read-out in assay [10]: E-selectin (Homo sapiens) (UniProt P16581)
Put plainly: BSK_SAg_Eselectin: BioMAP Diversity Plus: SAg Assay for Eselectin Biomarker Activity (AID 2283091). To be noted: primary human HUVEC with PBMC; actives raise or lower the signal. A digest of the protocol:
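Human umbilical vein endothelial cells co-cultured with peripheral blood mononuclear cells, SAg system. E-selectin is measured by ELISA 24 h after dosing and fitted bidirectionally against DMSO. Cytotoxicity is checked by SRB staining of parallel cultures.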

Read-out in assay [11]: Monokine induced gamma interferon (MIG), CXCL9 (gene 4283)
Description: BSK_SAg_MIG: BioMAP Diversity Plus: SAg Assay for Monokine induced gamma interferon (MIG) Biomarker Activity (AID 2283092). To be noted: primary human HUVEC with PBMC; actives raise or lower the signal. A digest of the protocol:
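Endothelial cells and PBMC were co-cultured, exposed to test chemicals, and sampled 24 h later. MIG was measured by ELISA, and responses were fitted in both directions relative to DMSO.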

Assay [12] is described as follows: BSK_SAg_PBMCCytotoxicity: PBMC Cytotoxicity Assessment in the BioMAP Diversity Plus: SAg Assay (AID 2283093).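 Further: fitted both ways against DMSO so a hit may be loss or gain of signal.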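 On AC50: PBMC superantigen activated with SEB plus TSST-1 one hour after compound addition.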 The note with it: primary human HUVEC with PBMC. A digest of the protocol: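 PBMC viability by Alamar Blue reduction, fluorescence read at 546/580 nm after 6 h dye exposure. Cells were dosed 1 h before SEB plus TSST-1 activation (20 ng/mL final each), then held 90 h; endothelial/PBMC human co-culture.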

Assay [13] can be described thus: BSK_SAg_Proliferation: Cell Proliferation Assessment in the BioMAP Diversity Plus: SAg Assay (AID 2283095).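 Further: relative cell number as total protein by SRB absorbance in sub-confluent culture.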 To be noted: primary human HUVEC with PBMC. A digest of the protocol:
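Absorbance of sulforhodamine B at 560 nm reports total protein in a human vascular endothelial/PBMC co-culture after 96 h chemical exposure. Gain or loss of signal is fitted in both directions against DMSO.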

The nature of assay [14]: BSK_SAg_SRB: Viability Assessment in the BioMAP Diversity Plus: SAg Assay (AID 2283096).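 Further: cells read one day after compound addition; hits may be either gain or loss of signal compared with DMSO.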 The note with it: primary human HUVEC with PBMC. A digest of the protocol: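 Compounds were added to a human vascular co-culture of umbilical vein endothelium and PBMC. After 24 h, parallel cultures were fixed with 10% TCA, stained with 0.1% sulforhodamine B and read at 560 nm. Gain or loss of signal was fitted relative to DMSO.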

Assay [15] has as its target human CYP2B6, CYP2B6 (gene 1555) (UniProt P20813). Put plainly: NVS_ADME_hCYP2B6: NovaScreen (NVS) CYP450-related Enzyme Activity (ADME) Assay for human CYP2B6 (AID 2283101; active means hit-call score of the fitted dose curve at least 0.9, where 1 is the maximum). A digest of the protocol:
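Cell-free recombinant enzyme assay with a fluorogenic substrate; fluorescence intensity read 1 hour after dosing. Loss of signal relative to acetonitrile negative control indicates inhibition. Primary screen run in duplicate at 10 uM, actives then tested in concentration series.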

The target in assay [16] is human CYP1A2, CYP1A2 (gene 1544) (UniProt P05177). Description: NVS_ADME_hCYP1A2: NovaScreen (NVS) CYP450-related Enzyme Activity (ADME) Assay for human CYP1A2 (AID 2283102; active means hit-call score of the fitted dose curve at least 0.9, where 1 is the maximum). A digest of the protocol:
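Recombinant human CYP1A2 from insect cells, cell-free, fluorogenic substrate; read 0.5 h after dosing with loss of fluorescence signal indicating inhibition. Primary screen in duplicate at 10 uM, acetonitrile as negative control.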

Assay [17] has as its target human CYP19A1, CYP19A1 (gene 1588) (UniProt P11511). Description: NVS_ADME_hCYP19A1: NovaScreen (NVS) CYP450-related Enzyme Activity (ADME) Assay for human CYP19A1 (AID 2283098; active means hit-call score of the fitted dose curve at least 0.9, where 1 is the maximum). A digest of the protocol: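 Fluorescence intensity read-out; activity taken as signal loss relative to acetonitrile vehicle. Extracted enzyme, specific substrate, no cells, 0.5 h exposure. Duplicate single-point screen at 10 uM, then concentration–response follow-up for actives.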

Records with an inconclusive call do not appear. Active and inactive are the calls of the source. How the source made its calls, unless noted: active means hit-call score of the fitted dose curve at least 0.9, where 1 is the maximum; inactive means score below 0.9.

Sequence of Tumor necrosis factor (Homo sapiens) (P01375 whole entry, looked up): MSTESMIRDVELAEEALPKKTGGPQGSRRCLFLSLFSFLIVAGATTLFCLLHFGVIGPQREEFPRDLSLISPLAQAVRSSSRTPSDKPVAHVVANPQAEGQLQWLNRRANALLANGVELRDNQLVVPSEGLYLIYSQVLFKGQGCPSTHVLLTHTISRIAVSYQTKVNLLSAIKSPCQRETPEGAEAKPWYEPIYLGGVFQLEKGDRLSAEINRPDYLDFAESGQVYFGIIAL
Sequence of E-selectin (Homo sapiens) (P16581 whole entry, looked up): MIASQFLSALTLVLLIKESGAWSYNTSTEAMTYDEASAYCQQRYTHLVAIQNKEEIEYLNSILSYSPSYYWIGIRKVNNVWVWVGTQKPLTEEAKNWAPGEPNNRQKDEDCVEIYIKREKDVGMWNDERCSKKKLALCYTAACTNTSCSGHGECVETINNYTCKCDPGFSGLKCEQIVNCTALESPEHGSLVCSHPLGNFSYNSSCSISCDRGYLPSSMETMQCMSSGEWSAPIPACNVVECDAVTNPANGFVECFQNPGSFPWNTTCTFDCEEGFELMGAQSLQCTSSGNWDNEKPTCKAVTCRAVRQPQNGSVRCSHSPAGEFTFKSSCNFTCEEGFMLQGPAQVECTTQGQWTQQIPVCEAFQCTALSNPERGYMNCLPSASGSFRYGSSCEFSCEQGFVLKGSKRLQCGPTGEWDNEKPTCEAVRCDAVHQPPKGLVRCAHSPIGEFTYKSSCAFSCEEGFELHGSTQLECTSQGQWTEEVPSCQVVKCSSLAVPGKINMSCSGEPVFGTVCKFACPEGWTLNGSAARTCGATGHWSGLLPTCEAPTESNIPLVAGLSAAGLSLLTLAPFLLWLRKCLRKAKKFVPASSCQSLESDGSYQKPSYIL
Sequence of human CYP2B6, CYP2B6 (gene 1555) (P20813 whole entry, looked up): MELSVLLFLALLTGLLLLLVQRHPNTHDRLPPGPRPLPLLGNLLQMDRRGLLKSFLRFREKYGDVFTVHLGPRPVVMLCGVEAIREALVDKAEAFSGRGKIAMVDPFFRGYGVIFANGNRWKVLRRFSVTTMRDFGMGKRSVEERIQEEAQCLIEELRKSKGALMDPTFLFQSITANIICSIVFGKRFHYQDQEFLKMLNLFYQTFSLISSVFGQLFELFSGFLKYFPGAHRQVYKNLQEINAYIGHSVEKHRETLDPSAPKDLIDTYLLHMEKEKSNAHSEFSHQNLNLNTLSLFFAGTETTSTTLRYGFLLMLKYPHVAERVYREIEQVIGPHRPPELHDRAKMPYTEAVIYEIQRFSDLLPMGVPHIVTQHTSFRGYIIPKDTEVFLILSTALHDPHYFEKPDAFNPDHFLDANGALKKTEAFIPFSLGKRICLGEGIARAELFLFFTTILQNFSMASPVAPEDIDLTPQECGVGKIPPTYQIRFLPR
Sequence of human CYP1A2, CYP1A2 (gene 1544) (P05177 whole entry, looked up): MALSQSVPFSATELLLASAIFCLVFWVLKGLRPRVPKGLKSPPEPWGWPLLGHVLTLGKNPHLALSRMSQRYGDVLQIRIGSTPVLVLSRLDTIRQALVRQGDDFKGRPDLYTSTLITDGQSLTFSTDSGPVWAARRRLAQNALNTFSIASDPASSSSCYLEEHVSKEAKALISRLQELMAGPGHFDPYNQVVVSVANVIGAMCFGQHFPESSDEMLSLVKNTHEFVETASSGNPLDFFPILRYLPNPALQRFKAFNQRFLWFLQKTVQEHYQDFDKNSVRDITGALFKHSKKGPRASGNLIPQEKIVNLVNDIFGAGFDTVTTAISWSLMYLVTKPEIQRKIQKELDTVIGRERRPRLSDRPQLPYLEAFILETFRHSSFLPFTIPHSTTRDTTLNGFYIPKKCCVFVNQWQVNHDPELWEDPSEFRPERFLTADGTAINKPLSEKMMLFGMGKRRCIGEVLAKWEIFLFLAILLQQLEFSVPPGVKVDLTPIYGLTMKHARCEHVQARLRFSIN
Sequence of human CYP19A1, CYP19A1 (gene 1588) (P11511 whole entry, looked up): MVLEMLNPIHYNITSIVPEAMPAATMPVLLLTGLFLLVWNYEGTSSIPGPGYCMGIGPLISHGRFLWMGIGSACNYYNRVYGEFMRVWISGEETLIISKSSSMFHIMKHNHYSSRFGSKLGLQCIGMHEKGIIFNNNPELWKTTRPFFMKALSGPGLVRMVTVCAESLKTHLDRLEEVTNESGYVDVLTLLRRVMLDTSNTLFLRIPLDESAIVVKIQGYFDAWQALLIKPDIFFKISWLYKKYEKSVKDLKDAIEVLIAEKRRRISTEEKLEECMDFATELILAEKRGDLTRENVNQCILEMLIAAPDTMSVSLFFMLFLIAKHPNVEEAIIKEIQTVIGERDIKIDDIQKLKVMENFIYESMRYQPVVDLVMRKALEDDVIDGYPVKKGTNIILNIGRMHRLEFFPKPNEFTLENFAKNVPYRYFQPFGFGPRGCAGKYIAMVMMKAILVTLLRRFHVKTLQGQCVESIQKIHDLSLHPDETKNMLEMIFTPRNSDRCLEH

Consider `C=C(C)C(=O)OCCOCCOCCOC(=O)C(=C)C`, for which the outcome in assay [1], in [2], in [3], in assay [4], in [5] and in assay [6] was inactive. The result in assay [7], in [8], in assay [9], in [10], in assay [11] and in [12] was inactive. For the same compound, the result in assay [13] and in assay [14] was inactive.
As to `CC(=O)C1(C)CC2=C(CCCC2(C)C)CC1C` (configuration not stated), the half-maximal activity concentration (AC50) (usually the concentration giving half of the maximal activity seen) is 10.9 µM (active) in assay [1]; 10.1 µM (active) in assay [3]; 13 µM (active) in assay [5]; 33 µM (active) in assay [6]; 15.2 µM (active) in assay [7]; 24.5 µM (active) in [8]. In addition, the concentration at half-maximal activity (AC50) in assay [9] is 23.6 µM (active); in [10], 15.5 µM (active); in assay [11], 33.9 µM (active); in assay [12], 12 µM (active); in [13], 9.65 µM (active); in [14], 26.8 µM (active). For the same compound, the result in assay [2] and in assay [4] was inactive.
Consider `C=C(C)[C@H]1CC=C(C)C(=O)C1`, for which the outcome in assay [1], in assay [2], in assay [3], in assay [4], in assay [5] and in assay [6] was inactive. Besides, the outcome in assay [7], in assay [8], in assay [9], in [10], in assay [11] and in assay [12] was inactive. For the same compound, the outcome in assay [13] and in [14] was inactive.
As for `CC(C=O)Cc1ccc(C(C)(C)C)cc1` (configuration not stated), the result in assay [1], in assay [2], in [3], in assay [4], in [5] and in [6] was inactive. For the same compound, the outcome in assay [7], in assay [8], in assay [9], in [10], in assay [11] and in assay [13] was inactive. Moreover, the result in [14] was inactive. For the same compound, in [12], the AC50 is 20 µM (active).
For `Oc1c(Cl)cc(Cl)c(Cl)c1Cc1c(O)c(Cl)cc(Cl)c1Cl`, the concentration at half-maximal activity (AC50) in assay [1] was 32.5 µM (active); in assay [3], 27.7 µM (active); in assay [4], 20 µM (active); in assay [5], 22.6 µM (active); in assay [6], 2.31 µM (active); in assay [7] it was 7.61 µM (active). In addition, the half-maximal activity concentration (AC50) in [8] was 5.19 µM (active); in assay [9], 5.46 µM (active); in assay [10], 3.17 µM (active); in assay [11], 8.51 µM (active); in assay [12], 12.9 µM (active); in assay [13] it was 4.05 µM (active). Also, in [14], the concentration at half-maximal activity (AC50) is 15.6 µM (active). Further, the outcome in assay [2] was inactive.
As to `CS(=O)(=O)OCCCCOS(C)(=O)=O`, the result in assay [1], in assay [2], in assay [3], in assay [4], in assay [5] and in [6] was inactive. In addition, the result in [7], in assay [8], in assay [9], in [10], in assay [11] and in [12] was inactive. Also, the outcome in assay [13], in assay [14], in assay [15] and in assay [16] was inactive.
With `CN1C(=O)c2ccccc2C1=O`, the compound was classed as inactive in assay [17].
